Assay [1] relates to Plasmodium falciparum Sir2 (PF13_0152, Sir2A). As to the kind of experiment: Plasmodium falciparum Sir2A binding compounds – biochemical, small-molecule microarray, 635 nm fluorescence, primary screen (AID 1098).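 Note: score merges spot fluorescence intensity with its signal-to-noise ratio.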 The following applies: fluorescence 635 nm, higher = more signal.
The nature of assay [2]: probe aDKK1 binding to arrayed compounds – biochemical, biotinylated probe, 635/667 nm fluorescence, primary screen (AID 1099).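 Note: score merges 667nm spot fluorescence with signal to noise across triplicate slides; reference of the scale not given here.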 The note with it: small-molecule microarray, higher = more signal.
Assay [3] can be described thus: probe aCHRDL2 binding to arrayed compounds – biochemical, biotinylated probe, 635/667 nm fluorescence, primary screen (AID 1100). The following applies: small-molecule microarray, higher = more signal.
The nature of assay [4]: change in splice reporter luminescence, either direction, cell-based, HEK293, spliceosome inhibition project, primary screen (AID 1101).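 Note: HEK293 cells carrying a splicing-competent luciferase reporter gene; test concentration not given here.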 The following applies: HEK293 splicing luciferase reporter, 24 h, higher = more signal, called active from +8 up or from −8 down.
Assay [5] has as its target Fibroblast growth factor 10 (Homo sapiens) (UniProt O15520). Kind of assay: compounds binding fibroblast growth factor 10 – biochemical, small-molecule microarray, 635 nm fluorescence, primary screen (AID 1102). The following applies: FGF10 binding, fluorescence 635 nm, higher = more signal.
The subject of assay [6] is glycogen synthase kinase-3 (GSK3A per assay name; protocol says GSK3B). As to the kind of experiment: compounds binding glycogen synthase kinase-3 – biochemical, small-molecule microarray, 635 nm fluorescence, GSK3A, primary screen (AID 1103). Note: the record names both GSK3A and GSK3B. The following applies: fluorescence 635 nm, higher = more signal.
Assay [7] concerns the target Epidermal growth factor receptor (Homo sapiens) (UniProt P00533). As to the kind of experiment: compounds binding epidermal growth factor receptor – biochemical, small-molecule microarray, 635 nm fluorescence, primary screen (AID 1104).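 Note: score merges 667 nm emission intensity with spot signal to noise over triplicate slides.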 The following applies: EGFR binding, higher = more signal.
The target of assay [8] is Follistatin-related protein 3 (Homo sapiens) (UniProt O95633). Kind of assay: compounds binding follistatin-related protein 3 – biochemical, small-molecule microarray, 635 nm fluorescence, primary screen (AID 1105).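 Note: score merges emission near 667 nm and signal to noise per printed spot across three slides.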 The following applies: FSTL3 binding, higher = more signal.
For assay [9], the target named is Dickkopf-related protein 1 (Homo sapiens) (UniProt O94907). As to the kind of experiment: small molecules binding DKK1 protein – biochemical, small-molecule microarray, 635 nm fluorescence scan, primary screen (AID 1106).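 Note: score merges emission near 667 nm with signal to noise over three replicate slides.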 The note with it: higher = more signal.
Assay [10] concerns Inhibin beta A chain (activin A). As to the kind of experiment: small molecules binding activin A – biochemical, small-molecule microarray, 635 nm fluorescence scan, primary screen (AID 1107).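 Note: mouse activin A protein probed at 4.33 µg/mL on printed slides; score merges bound-protein fluorescence near 667 nm with spot signal-to-noise.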 The following applies: INHBA, higher = more signal.

Active and inactive are the calls of the source.

Sequence of Fibroblast growth factor 10 (Homo sapiens) (O15520 whole entry, looked up): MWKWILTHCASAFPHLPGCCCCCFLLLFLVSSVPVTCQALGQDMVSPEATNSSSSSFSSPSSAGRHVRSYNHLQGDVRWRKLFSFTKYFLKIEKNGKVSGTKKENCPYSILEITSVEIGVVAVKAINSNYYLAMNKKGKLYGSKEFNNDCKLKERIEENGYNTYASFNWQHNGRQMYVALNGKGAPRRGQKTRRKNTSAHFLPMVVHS
Sequence of Epidermal growth factor receptor (Homo sapiens) (P00533 whole entry, looked up): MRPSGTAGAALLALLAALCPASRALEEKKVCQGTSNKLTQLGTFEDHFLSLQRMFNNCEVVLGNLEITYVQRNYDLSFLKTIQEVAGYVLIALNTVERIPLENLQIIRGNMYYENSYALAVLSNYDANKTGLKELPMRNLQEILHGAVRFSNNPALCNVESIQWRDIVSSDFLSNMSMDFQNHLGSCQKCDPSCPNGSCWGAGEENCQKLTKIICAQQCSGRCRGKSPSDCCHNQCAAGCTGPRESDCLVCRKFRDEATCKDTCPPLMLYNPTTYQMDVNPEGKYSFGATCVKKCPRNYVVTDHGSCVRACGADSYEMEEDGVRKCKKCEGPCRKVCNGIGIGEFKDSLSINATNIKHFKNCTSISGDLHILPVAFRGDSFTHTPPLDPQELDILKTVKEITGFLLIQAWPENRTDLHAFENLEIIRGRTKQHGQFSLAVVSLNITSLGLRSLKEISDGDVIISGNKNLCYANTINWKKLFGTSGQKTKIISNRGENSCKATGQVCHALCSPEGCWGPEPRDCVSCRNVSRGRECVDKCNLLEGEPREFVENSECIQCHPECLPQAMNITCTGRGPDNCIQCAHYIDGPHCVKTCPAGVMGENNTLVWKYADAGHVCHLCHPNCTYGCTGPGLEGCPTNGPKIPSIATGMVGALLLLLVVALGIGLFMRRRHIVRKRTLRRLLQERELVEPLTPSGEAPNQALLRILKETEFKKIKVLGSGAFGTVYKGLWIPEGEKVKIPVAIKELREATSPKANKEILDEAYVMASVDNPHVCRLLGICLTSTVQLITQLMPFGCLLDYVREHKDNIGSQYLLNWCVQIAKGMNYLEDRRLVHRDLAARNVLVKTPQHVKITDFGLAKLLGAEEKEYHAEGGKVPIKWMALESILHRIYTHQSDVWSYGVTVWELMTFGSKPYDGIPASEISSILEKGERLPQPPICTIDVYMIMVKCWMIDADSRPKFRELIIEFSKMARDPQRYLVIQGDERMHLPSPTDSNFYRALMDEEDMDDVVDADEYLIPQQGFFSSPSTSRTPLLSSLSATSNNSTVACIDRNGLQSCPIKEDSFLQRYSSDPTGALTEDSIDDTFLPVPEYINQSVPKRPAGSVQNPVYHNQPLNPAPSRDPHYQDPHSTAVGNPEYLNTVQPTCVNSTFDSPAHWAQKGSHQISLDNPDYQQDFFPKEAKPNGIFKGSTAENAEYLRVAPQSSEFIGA
Sequence of Dickkopf-related protein 1 (Homo sapiens) (O94907 whole entry, looked up): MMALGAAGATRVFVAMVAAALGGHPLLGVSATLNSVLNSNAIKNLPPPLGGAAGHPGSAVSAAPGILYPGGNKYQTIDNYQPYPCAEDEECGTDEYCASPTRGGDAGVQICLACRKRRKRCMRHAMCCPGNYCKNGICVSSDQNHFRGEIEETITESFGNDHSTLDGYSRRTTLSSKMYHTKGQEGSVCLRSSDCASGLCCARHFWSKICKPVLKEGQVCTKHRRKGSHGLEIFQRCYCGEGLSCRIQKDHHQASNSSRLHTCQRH
Sequence of Follistatin-related protein 3 (Homo sapiens) (O95633 whole entry, looked up): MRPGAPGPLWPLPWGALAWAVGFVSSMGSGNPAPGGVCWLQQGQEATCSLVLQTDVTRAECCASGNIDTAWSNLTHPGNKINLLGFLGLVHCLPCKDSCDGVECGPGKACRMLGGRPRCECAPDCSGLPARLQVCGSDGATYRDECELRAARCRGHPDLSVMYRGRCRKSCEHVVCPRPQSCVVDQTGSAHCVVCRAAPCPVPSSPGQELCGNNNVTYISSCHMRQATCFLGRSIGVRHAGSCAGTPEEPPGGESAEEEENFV

Consider `O=C1OCCC/C=C\[C@H]2OC34C=CCN(Cn5nnc6ccccc65)C(=O)[C@H]3N(CCCCCO)C(=O)[C@@H]4C12` (stereo not given in full), for which the composite z-score was 0.957 in [1]; -0.118 in [2]; 0.584 in assay [3]; -1.08 in [5]; -1.7 in assay [6]; -0.97 in [7]. Further, the composite z-score in [8] was -0.751; in assay [9] it was -1.45; in assay [10], 0.702. Besides, in assay [4], the z-score is -0.586 (inactive).
Consider `[N-]=[N+]=NCc1ccccc1[C@@H]1OC(c2ccc(OCCCO)cc2)=N[C@]1(Cc1ccccc1N=[N+]=[N-])C(=O)NCc1ccccc1`, for which the composite z-score is 0.919 in [1]; 0.0108 in assay [2]; 0.316 in [3]; 0.691 in [5]; 1.25 in [6]; 0.351 in assay [7]. In addition, the composite z-score in assay [8] was determined as 0.667; in assay [9], 0.0688; in assay [10] it was 1.28. For the same compound, in assay [4], the z-score is -0.856 (inactive).
On to `COc1ccc(C(O)C2C=CC3C(=O)N(c4ccccc4)C(=O)C3N2Nc2ccc([N+](=O)[O-])cc2)cc1OCc1ccccc1` (stereo not given), for which the composite z-score in assay [1] stood at 1.4; in assay [2] it was 1.86; in [3], 1.15; in [5], 1.02; in assay [6], 0.735; in [7] it was 0.534. Moreover, the figures for the composite z-score in assay [8], in assay [9] and in assay [10] were 0.763, -0.0143 and 1.07, respectively. For the same compound, the z-score in assay [4] was 0.465 (inactive).
On to `O=c1cccc(C=Cc2ccccc2)o1`, for which the composite z-score is -1.32 in [1]; 0.121 in [2]; 0.756 in assay [3]; -0.629 in assay [5]; 0.0144 in assay [6]; -1.16 in assay [7]. In addition, the results for the composite z-score in assay [8], in [9] and in assay [10] were -0.657, -1.36 and 0.758, respectively. Further, in assay [4], the z-score was -0.121 (inactive).
On to `CCCCCCCCCCC(O)C1C=CC2C(=O)N(Cc3ccccc3)C(=O)C2N1n1cnnc1` (stereo not given), for which the composite z-score in assay [1] is 0.724; in assay [2], 0.897; in assay [3], 0.739; in assay [5] it was -0.262; in assay [6] it was 0.08; in [7], -0.384. For the same compound, the composite z-score in assay [8] is -0.351; in [9], -0.906; in assay [10], 1.23. Further, the z-score in [4] was -0.47 (inactive).
Turning to `Cc1ccc([C@H]2C(C(=O)O)=C[C@@H](C)N2S(=O)(=O)c2ccc(C)cc2)cc1`, the composite z-score in assay [1] is 1.23; in [2] it was 0.353; in [3] it was 0.841; in [5], -0.564; in assay [6], -0.107; in [7], -0.19. The composite z-score is -0.525 in [8], -1.13 in assay [9] and 1.02 in assay [10]. Moreover, the z-score in assay [4] is 0.709 (inactive).
Take `COC(=O)[C@@]1(Cc2ccccc2)[C@H]2c3cc(C(=O)N4CCCC4)n(C)c3C[C@H]2CN1C(=O)c1ccccc1`: the composite z-score in [1] was 0.762; in assay [2], 1.23; in [3] it was 0.892; in assay [5] it was -0.175; in [6] it was 0.237; in [7], -0.141. Further, the composite z-score in [8] was 0.803; in assay [9] it was -0.477; in assay [10] it was 1.1. Also, the z-score in assay [4] is -1.91 (inactive).
For the compound `COc1ccc(NN2C(C(O)c3ccc(OC)c(OCc4ccccc4)c3)C=CC3C(=O)N(C4CCCCC4)C(=O)C32)cc1` (stereo not given), the composite z-score is 0.897 in assay [1]; 0.686 in assay [2]; 0.627 in [3]; 0.622 in assay [5]; 0.995 in [6]; 0.216 in assay [7]. Besides, the figures for the composite z-score in assay [8], in [9] and in [10] were 1, -0.228 and 1.13, respectively. The z-score in [4] was -0.306 (inactive).
For `O=C1C[C@@](C(=O)NC2CC2)(c2ccc([N+](=O)[O-])cc2)[C@@H](c2ccc(CO)cc2)N1CC12CC3CC(CC(C3)C1)C2`, the composite z-score in assay [1] is 1.3; in assay [2], -0.0801; in [3], 0.782; in assay [5], 0.474; in assay [6], 0.612; in assay [7] it was 0.1. The figures for the composite z-score in assay [8], in assay [9] and in [10] were 0.925, 0.253 and 0.571, respectively. In addition, the z-score in [4] was -1.42 (inactive).
With `CCOC(=O)[C@H]1C[C@H]2O[C@@]23C[C@H]1C(=O)N1CCCC1[C@@H]3O[Si](C)(C)C(C)(C)C` (stereo not given in full), the composite z-score in [1] is -0.169; in assay [2] it was -0.199; in assay [3], -0.528; in assay [5], 0.476; in assay [6], -0.445; in assay [7] it was -0.694. In addition, the composite z-score in assay [8] was -0.198; in assay [9], 0.0691; in [10], 0.198. In assay [4], the z-score is 0.376 (inactive).
As to `CCCC[C@@H]1C[C@H]1[C@@H](NC(=O)c1ccc(-c2ccccc2)cc1)c1ccc(-c2ccccc2)cc1`, the composite z-score in [1] was -0.508; in assay [2], 0.126; in [3], 0.0604; in assay [5], 0.259; in [6], 0.127; in assay [7], 1.21. In addition, the composite z-score in [8] amounted to 1.39; in [9], 1.01; in assay [10], 1.35. In assay [4], the z-score is -2.88 (inactive).
For the compound `C=CCNC(=O)[C@@H]1[C@H]2C(=O)O[C@H](c3ccccc3)[C@H](c3ccccc3)N2[C@H](c2ccc(O)cc2)[C@@]12C(=O)N(C(=O)OCCOC)c1ccccc12`, the composite z-score is 1.03 in assay [1]; -0.0262 in [2]; 0.421 in assay [3]; 0.796 in [5]; 1.02 in [6]; -0.405 in [7]. The results for the composite z-score in [8], in assay [9] and in [10] were 0.638, -0.232 and -0.188, respectively. The z-score in assay [4] is -1 (inactive).
On to `[N-]=[N+]=Nc1ccccc1[C@H]1OC(c2ccc(OCCCO)cc2)=N[C@@]1(CCS(=O)(=O)c1ccccc1)C(=O)O`, for which the composite z-score is 1.31 in assay [1]; 0.503 in [2]; 1.14 in [3]; 0.104 in assay [5]; -0.359 in [6]; -0.18 in [7]. Further, the values for the composite z-score in assay [8], in [9] and in [10] were -0.116, -0.601 and 1.25, respectively. In [4], the z-score is -0.433 (inactive).
For `NCCCCCNC(=O)[C@H]1C[C@H]2C(=O)NCC(=O)N2[C@H]1c1cccc(OCCO)c1`, the composite z-score is 1.64 in assay [1]; 0.31 in [2]; 0.284 in assay [3]; 1.25 in assay [5]; 1.29 in assay [6]; 0.388 in assay [7]. In addition, the values for the composite z-score in assay [8], in [9] and in assay [10] were 0.764, 0.912 and -0.0463, respectively. Further, the z-score in assay [4] is -0.284 (inactive).
In the case of `CN1C(=O)C2C=CC(C(O)c3ccccn3)N(Nc3ccccc3)C2C1=O` (stereo not given), the composite z-score in assay [1] is 0.427; in [2] it was 0.257; in assay [3] it was 0.276; in [5], 0.3; in assay [6], 0.422; in assay [7] it was 0.389. Moreover, the composite z-score is 0.157 in [8], -0.0961 in assay [9] and 1.05 in assay [10]. The z-score in assay [4] was 0.782 (inactive).
Consider `COC(=O)C[C@H]1O[C@]2(C(=O)N(Cc3ccccc3)c3ccc(NC(C)=O)cc32)[C@@H](C)[C@@H]1[Si](C)(C)c1ccc(OC)cc1`, for which the composite z-score is 0.407 in assay [1]; -0.097 in assay [2]; -0.362 in assay [3]; 0.802 in assay [5]; 0.985 in assay [6]; 0.474 in assay [7]. For the same compound, the composite z-score in assay [8] is 0.719; in assay [9], 0.599; in assay [10], 0.25. Moreover, the z-score in assay [4] is -0.703 (inactive).

(Values after PubChem BioAssay.)
